Assay results from the supplement of paper PMC6992640.
± gives the standard deviation of the averaged measurements.

Key:
Assay in all cases: cell viability (% of vehicle); higher = less cytotoxic
Conditions in all cases: 10 µM; 72 h
[1] = system: HCI01 (cells of a triple-negative basal-like breast cancer xenograft)
[2] = system: HCI03 (cells of an ER-positive luminal breast cancer xenograft)
[3] = system: HCI09 (cells of a triple-negative luminal androgen receptor type breast cancer xenograft)
[4] = system: HCI11 (cells of an ER-positive luminal breast cancer xenograft)
[5] = system: HCI13 (cells of an ER-positive luminal breast cancer xenograft)
[6] = system: HCI16 (cells of a triple-negative basal-like breast cancer xenograft)
[7] = system: UCD52 (cells of a triple-negative basal-like breast cancer xenograft)
[8] = system: WHIM2 (cells of a triple-negative basal-like breast cancer xenograft)
[9] = system: WHIM30 (cells of a triple-negative basal-like breast cancer xenograft)
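Also: PDX cells carrying CMV promoter-driven luciferase, viability read as total photon flux per second by IVIS imaging following D-luciferin, vehicle control 0.1% DMSO.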

Row | SMILES | cell viability [1] | cell viability [2] | cell viability [3] | cell viability [4] | cell viability [5] | cell viability [6] | cell viability [7] | cell viability [8] | cell viability [9]
1 | CC1=C2N=C(C=C3N=C(C(C)=C4[N-]C(C)(C5N=C1C(C)(CCC(=O)NCC(C)OP(=O)([O-])OC1C(CO)OC(n6cnc7cc(C)c(C)cc76)C1O)C5CC(N)=O)C(C)(CC(N)=O)C4CCC(N)=O)C(C)(CC(N)=O)C3CCC(N)=O)C(C)(C)C2CCC(N)=O.[CH3-].[Co+3] (stereo not drawn) [Methylcobalamin] | 81.6 ± 13 | 132 | 112 ± 14 | 91.1 | 112 ± 2.5 | 106 | 112 ± 9.1 | 91.3 ± 23 | 106.57 ± 0.028
2 | Cn1c(=O)c2[nH]cnc2n(C)c1=O [Theophylline] | 98.1 ± 19 | 123 | 94 ± 22 | 66.9 | 92.4 ± 1.1 | 117 | 103 ± 5.6 | 86.5 ± 16 | 95.8 ± 16
3 | CN(Cc1ccc(C(C)(C)C)cc1)Cc1cccc2ccccc12.Cl [Butenafine HCl] | 104 ± 1.5 | 99.2 | 117 ± 19 | 104 | 72.7 ± 4.7 | 151 | 81.4 ± 2.7 | 56.2 ± 12 | 142 ± 3.3
4 | OCCN(CCO)c1nc(N2CCCCC2)c2nc(N(CCO)CCO)nc(N3CCCCC3)c2n1 [Dipyridamole] | 90.2 ± 14 | 116 | 87.4 ± 23 | 105 | 96.2 ± 6.1 | 150 | 89.6 ± 3.4 | 112 ± 34 | 142 ± 12
5 | Cl.NC(N)=NC(=O)c1nc(Cl)c(N)nc1N.O.O [Amiloride HCl dihydrate] | 99.2 ± 7.3 | 102 | 121 ± 1.5 | 89.4 | 102 ± 8.4 | 115 | 96.35 ± 0.8 | 86 ± 16 | 114 ± 8.2
6 | CCC(=O)NCCC1CCc2ccc3c(c21)CCO3 (stereo not drawn) [Ramelteon] | 98.9 ± 7 | 113 | 94 ± 8.3 | 93 | 94 ± 20 | 81.6 | 80.6 ± 1.4 | 80.7 ± 9.9 | 103 ± 3.4
7 | C=CCc1cc(OC)c(O)c(C(=O)NCCO)c1 [Alibendol] | 98.3 ± 18 | 139 | 107 ± 17 | 110 | 68 ± 5 | 133 | 109 ± 3.4 | 115 ± 23 | 138 ± 20
8 | CC(CN1CC(=O)NC(=O)C1)N1CC(=O)NC(=O)C1 (stereo not drawn) [Dexrazoxane] | 83 ± 6.2 | 148 | 102 ± 20 | 92.4 | 110 ± 13 | 103 | 100.8 ± 0.77 | 75.7 ± 5.5 | 131.05 ± 0.028
9 | COC1C(OC(N)=O)C(O)C(Oc2ccc3c(O)c(NC(=O)c4ccc([O-])c(CC=C(C)C)c4)c(=O)oc3c2C)OC1(C)C.[Na+] (stereo not drawn) [Novobiocin Sodium] | 126 ± 61 | 153 | 93.1 ± 5.1 | 75.6 | 140 ± 2.5 | 130 | 120 ± 16 | 130 ± 5.4 | 116 ± 15
10 | Cn1c(=O)cc(N2CCCC(N)C2)n(Cc2cc(F)ccc2C#N)c1=O (stereo not drawn) [Trelagliptin] | 111 ± 7 | 116 | 112 ± 6.1 | 111 | 104 ± 1.3 | 95.2 | 96.2 ± 11 | 96.8 ± 4.5 | 121 ± 13
11 | CC(C)=CCCC(C)=CCCC(C)=CCSc1ccccc1C(=O)O [Salirasib] | 69.5 ± 50 | 112 | 95.6 ± 7.4 | 97.9 | 84.5 ± 4.3 | 103 | 95.5 ± 4.6 | 39.5 ± 1.3 | 120 ± 15
12 | CCCCNC(=O)NS(=O)(=O)c1ccc(C)cc1 [Tolbutamide] | 80.9 ± 42 | 118 | 91.4 ± 5.3 | 83.6 | 88.9 ± 3.6 | 101 | 96.6 ± 5.1 | 105 ± 25 | 101 ± 8.5
